Experimental data from ChEMBL document CHEMBL3988442, “University of Dundee, Small-Polar-MMV Screening Library” (2021).

Molecular target: AMP-activated protein kinase, AMPK (Homo sapiens) (UniProt P54646+O43741+P54619+Q9UGJ0+Q9Y478+Q13131+Q9UGI9)
Experiment: AMP-dependent Kinase enzyme assay. An in vitro enzyme assay that detects ADP turnover that is directly proportional to AMPK activity. This uses naive AMPK that is activated during the assay with MK-8722
Format: functional
Design: scale not given: direction of the effect not stated beside the values
Conditions: 30 µM

Compound | Percent Effect
CCc1ccc(-c2noc(Cn3nc(C(N)=O)ccc3=O)n2)cc1 | -8.7%
CC(NC(=O)NCc1cccnc1N(C)C)c1cccs1 (stereo not given) | -8.61%
CCc1nnc(NC(=O)NCCN(C)C(=O)OC(C)(C)C)s1 | -3.38%
CCNC(=O)C1CCN(Cc2ccc(C(=O)Nc3nnc(C)s3)cc2)C1 (stereo not given) | -2.87%
O=C(Cn1[nH]c2ccccc2c1=O)N1CCCC(CC2CC2)(C(=O)O)C1 (stereo not given) | -3.39%
Cc1ccnc2c1NC(=O)CN2C(=O)CCc1ccccc1 | -1.93%
CC(C)c1cc(NC(CCO)c2ccccc2)n2nccc2n1 (stereo not given) | 13.4%
CN(C)c1ccc(C(=O)N2CCC(c3cc4ncccc4[nH]3)CC2)cc1 | 21.8%
CSc1nccc(N2CCC3(CCCN(CCc4ccccc4)C3)C2)n1 (stereo not given) | 5.34%
COCc1ncc(CN2CCC3(CCC(=O)N(CC(C)O)C3)CC2)cn1 (stereo not given) | -3.44%
Fc1ccc(C2(CNCC(F)F)CCOC2)cc1 (stereo not given) | 3.05%
CCc1cc(=O)[nH]c(-c2ccc(NC(CO)CC(C)C)nc2)n1 (stereo not given) | 4.58%
Cc1noc(C)c1C(=O)N(C)C(C)c1ccc(S(C)(=O)=O)cc1 (stereo not given) | -2.19%
CC(=O)NCC(=O)N1CCCC(C(=O)c2ccc(C(C)(C)C)cc2)C1 (stereo not given) | 7.51%
CN(CC(=O)Nc1ccccc1)C(=O)CN(C)c1ccc(Cl)cn1 | 2.82%
CCn1cnnc1CNS(=O)(=O)N1CCCC1c1ccc(C)o1 (stereo not given) | 0.967%
CCCOc1ccc(Cl)cc1CNc1ncnc2oc(C)nc12 | 0.0102%
CCc1nc(CCNc2ncccc2S(N)(=O)=O)sc1C | -3.81%
Cc1ccc(C(=O)NCc2ccnc(C3CCCOC3)n2)s1 (stereo not given) | 7.88%
Cc1cc(-n2cccn2)ccc1CN1C[C@@H](CN(C)C)[C@@H](CO)C1 | -2%

Compound | Percent Effect
CC(Cc1cccc(F)c1)C(=O)NS(=O)(=O)c1ccc(F)cc1 (stereo not given) | 0.261%
Cc1cc(=O)[nH]c(-n2nc(-c3ccccc3)cc2N)n1 | -11.4%
O=C1CCCCCN1Cc1nc(C2(c3ccc(F)cc3)CCOC2)no1 (stereo not given) | 8.29%
CCN(CC)S(=O)(=O)NCC1COc2ccccc2O1 (stereo not given) | 8.6%
COc1ccccc1CCNC(=O)CNCC1CN(C)CCO1 (stereo not given) | -4.87%
COCCN(Cc1nccs1)c1nc2c(s1)c(C)nn2C | -10%
Cc1ccc(Cl)c(C)c1NC(=O)N1CCCN(Cc2ccccn2)CC1 | 2.6%
Cc1nn(C)c(C)c1CC(=O)NCC1(C(N)=O)CCOCC1 | -4.43%
COc1cc(C)c(S(=O)(=O)CC(=O)N(C)C(C)C)cc1OC | 5.04%
Cc1nn2cccnc2c1C(=O)NCc1ccccc1OC1CCC1 | 6.53%
CO[C@@H]1c2ccccc2C2(CCN(C(=O)CNC(=O)C(C)C)CC2)[C@H]1O | 13.3%
FC(F)(F)c1cccc(OC2CCN(Cc3ccccn3)CC2)c1 | 2.09%
CN(C)Cc1cccc(-c2cccnc2C(=O)NCC2CC2)c1 | 20.3%
Cc1cnn(CCCNC(=O)NCCS(=O)(=O)Nc2ccccc2)c1 | 13.3%
CC(NC(=O)N1CCCN(CC(F)F)CC1)c1ccco1 (stereo not given) | -1.66%
COCCC1CCCCN1C(=O)c1coc(COc2ccccc2F)n1 (stereo not given) | 12.2%
CC(c1ccc(F)cc1F)N1CCN(CCN2CCCC2=O)CC1 (stereo not given) | -18%
CCOc1ccccc1C(C(=O)O)N(C)Cc1nnc(C)o1 (stereo not given) | 4.89%
COCCS(=O)(=O)NCc1ccc(N(C)C)c(C)c1 | 6.36%
Cc1nc(CNC(=O)c2cc(COc3cccc(F)c3)[nH]n2)n[nH]1 | 0.77%
